Giardia killer: kills Giardia lamblia. Giardia lamblia trophozoite viability. activity change, % at 7.66 µM, hits read low. hit rate 0.15% among 340,000; in the data active means activity change below about -80%; inconclusive means between about -30% and that limit;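 further: parasites exposed to compound for two days anaerobically before the ATP read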
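Killing of trophozoites was scored by loss of ATP luminescence after a 48 hrs anaerobic exposure to compounds at 37 deg C, using 100 cells per well.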
IL-1B inflam inh: blocks inflammasome-driven IL-1 beta release. activity change, % at 57.5 µM. hit rate 4.7% among 360,000. THP-1 LPS/ATP IL-1B secretion, AlphaLISA, 16 h; hits give low values; in the data active means activity change below about -50%; inconclusive means mostly about -30% to -49%
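Secreted IL-1B measured by AlphaLISA bead assay after 16 h compound exposure of THP-1 cells; compounds (final up to 57.5 uM) added 1 h before LPS (250 ng/mL) and ATP (1.25 mM) stimulation; lower signal means less secretion.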
TDP1 inh: inhibitors of human tyrosyl-DNA phosphodiesterase TDP1. recombinant TDP1, AlphaScreen DNA substrate cleavage. Potency, µM (doses to about 130 µM), inactives show at the highest dose activity change, negative = inhibition, hits mostly inhibitors. hit rate 0.28% among 350,000. AID 485290; further: potency means the concentration at half of the fitted maximal effect; nearly all actives have a fitted effect of over 40% in size
Target sequence (Q9NUW8 whole entry, looked up): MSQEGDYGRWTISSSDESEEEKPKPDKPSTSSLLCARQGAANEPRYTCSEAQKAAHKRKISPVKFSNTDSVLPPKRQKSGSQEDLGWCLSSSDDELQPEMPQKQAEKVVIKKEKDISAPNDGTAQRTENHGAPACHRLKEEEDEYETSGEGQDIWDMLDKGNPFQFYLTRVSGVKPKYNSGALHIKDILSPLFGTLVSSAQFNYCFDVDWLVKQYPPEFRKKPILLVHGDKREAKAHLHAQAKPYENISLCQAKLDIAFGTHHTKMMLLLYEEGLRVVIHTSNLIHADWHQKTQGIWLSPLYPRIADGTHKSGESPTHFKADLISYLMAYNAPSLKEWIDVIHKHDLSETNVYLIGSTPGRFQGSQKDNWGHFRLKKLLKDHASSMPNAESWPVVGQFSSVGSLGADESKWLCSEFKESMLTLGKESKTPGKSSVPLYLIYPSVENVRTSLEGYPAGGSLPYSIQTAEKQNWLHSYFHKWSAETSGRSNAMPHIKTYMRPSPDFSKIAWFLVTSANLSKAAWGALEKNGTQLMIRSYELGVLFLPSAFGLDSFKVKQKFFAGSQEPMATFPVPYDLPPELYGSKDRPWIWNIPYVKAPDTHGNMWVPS
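E. coli-derived human Tdp1, 1 nM final. Cpd preinc 15 min RT; substrate 15 nM final, 5 min RT; AS bead mix 10 ug/ml final, 10 min RT. Signal loss = tyrosine-FITC cleavage. No-enzyme wells = max signal.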
DT40 TDP1 CPT: growth inhibition of DT40 Tdp1-/-;hTDP1 cells with camptothecin (screen for TDP1 inhibitors) | chicken DT40 Tdp1-/-;hTDP1 cells + 20 nM CPT, ATP luminescence, 48 h | Potency, µM (highest dose often 46.2 µM), inactives show at the highest dose activity change, negative = growth inhibition, most hits filed as inhibitors | hit rate 12% among 420,000 | AID 686979; further: potency means the concentration at half of the fitted maximal effect; nearly all actives have a fitted effect of over 55% in size
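Cell growth measured by CellTiter-Glo luminescence after a minimum 48 h, 37 C compound exposure with 20 nM CPT in Tdp1-knockout DT40 cells stably expressing hTDP1, seeded 400/well; qHTS titration format.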
ELG1 DNA repair: inhibitors of ELG1-dependent DNA repair in HEK293T cells. HEK293T ELG1-luciferase reporter, luminescence, 16 h; DNA damage induced by 5-fluorouridine. Potency, µM (highest dose often 46.1 µM), inactives show top-dose activity change, negative = inhibition, hits mostly inhibitors. hit rate 2.3% among 330,000. AID 504467; further: potency means the concentration at half of the fitted maximal effect; nearly all actives have a fitted effect of over 55% in size
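Reporter activity after DNA damage by 5-fluorouridine is monitored. Compound-treated cells incubate 16 hr at 37 °C, then ONE-Glo is added for 30 min before luminescence reading.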
DT40 TDP1 no CPT: qHTS for Inhibitors of human tyrosyl-DNA phosphodiesterase 1 (TDP1): qHTS in cells in absence of CPT. Potency, µM (top dose mostly 46.2 µM), inactives show at the highest dose activity change, negative = growth inhibition, actives largely listed as inhibitors. hit rate 15% among 420,000. DT40 Tdp1-/- hTDP1 cells, no CPT, ATP luminescence, 48 h; further: potency means the concentration at half of the fitted maximal effect; nearly all actives have a fitted effect of over 55% in size
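Growth of hTDP1-complemented DT40 Tdp1-knockout cells is measured by ATP luminescence after at least 48 hr compound exposure at 37 °C, with DMSO substituting for the 20 nM CPT used in the parallel screen.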
Numbers without * were called inactive; i = inactive; u = inconclusive; x = no result given; ! = not active in a repeat; [ ] = dose if it differs, or a comment. Compounds with a hit are over-represented: about 19% of the library has one in this group of screens. Unless noted, the call rests on the fitted dose curve; in most records, active means well fitted curve in the direction sought with a large enough effect; inconclusive means small, poorly fitted or top-dose-only effect, or another doubt; inactive means no such curve, though single readings can be large; an effect the other way counts as inactive or inconclusive. On the % scale 0 is the no-effect control and ±100 the full control effect.

SMILES | Giardia killer | IL-1B inflam inh | TDP1 inh | DT40 TDP1 CPT | ELG1 DNA repair | DT40 TDP1 no CPT
Cc1cc(C)cc(NC(=O)CCCN2C(=O)COc3ccc(C)cc32)c1 | x | x | -3% | u | x | u
O=C(CC(CC(=O)c1ccccc1)c1ccncc1)c1ccccc1 | 14 | -2 | x | u | x | u
CCN(CC)C(=O)C1=C(C)N(Cc2ccc(OC)cc2)C(=O)C(CC(=O)NC2CC2)C1 (centres undefined) | x | 4 | x | -7% | x | -5%
Cc1n[nH]c(C)c1CCN(C)Cc1cn(C)nc1-c1ccccc1F | 1 | -3 | 7% | 4% | 6% | 1%
COC(=O)Cc1c(C)c2cc3c(c(C)c2oc1=O)OCN(CCc1ccc(F)cc1)C3 | x | x | 9% | u | x | u
Cc1cc(C)nc(/N=C(\N)Nc2ccc(CC(=O)OC(C)C)cc2)n1 | -7 | -99* | x | u | -3% | 3.3µM*
COc1cnc(-c2ccccn2)nc1Sc1ccc(C)cc1 | -21 | 27 | 8% | 5.2µM* | 23µM* | 3.3µM*
CC(=C\C(=O)O)/C(=C/c1ccco1)C(=O)O | 11 | 12 | u | -16% | 12% | 20%
CCOc1cc(N2CCOCC2)c(OCC)cc1NC(=O)CN1C(=O)NC(Cc2ccccc2)C1=O (centres undefined) | 7 | -1 | 1% | 3% | -1% | -19%
Cc1ccc(NC(=O)CCC(=O)N/N=C/c2ccc([N+](=O)[O-])o2)cc1C | u | 9 | -14% | u | u | u
CCOc1ccc(N2CC(O)(c3ccc(F)cc3)[N+]3=C2CCCC3)cc1 (centres undefined) | -17 | -8 | 1% | -14% | 7% | 23µM*
Cc1ccc(C(=O)N2c3ccccc3OCC2C)cc1 (centres undefined) | -23 | 0 | x | -9% | -18% | -13%
O=C(Nc1nc(-c2ccccn2)cs1)C1CC1 | 8 | -1 | 5% | 23µM* | u | 18µM*
CC(C)C[C@@H](CO)N(Cc1ccccc1)S(=O)(=O)N(Cc1ccccc1)[C@@H](CO)CC(C)C | 20 | -63* | -2% | 16µM*! | u | 18µM*
CCOc1cccc(C(=O)Nc2ccc3oc(-c4cccnc4)nc3c2)c1 | u | u | x | u | 18µM* | u
Cc1n(-c2ccccc2)c2ccc(Cl)cc2[n+]1CCO | 5 | -10 | 3% | 11% | 3% | -10%
CCOC(=O)N1CCN(c2ncnc3scc(-c4ccc(Cl)cc4)c23)CC1 | -7 | 90 | x | 18µM* | u | u
COc1cc(NS(=O)(=O)c2ccc3c(c2)CC(C)N3C(=O)C2CCC2)cc(OC)c1OC (centres undefined) | x | x | 2% | x | x | x
CC(C)N(CCCNC(=O)c1nn(C)c2c1CS(=O)(=O)c1ccccc1-2)Cc1ccccc1 | 16 | 4 | 1% | 16µM* | 14% | -3%
COc1ccc2c(c1)C[C@]1(C)c3ccccc3C(=O)N(Cc3ccccc3)[C@H]21 | -1 | -12 | x | 16µM* | x | 6.3µM*
O=C1C2CCC(C2)C1CN1CCOCC1 (centres undefined) | -1 | -13 | x | -9% | x | -13%
Cc1ccc(NC(=O)Cn2cc(C(=O)C3CC3)c3ccccc32)cc1 | -19 | 7 | 1% | -8% | 13% | 1%
Cc1ccc([N+](=O)[O-])c(OCCCN2CCC(Cc3ccccc3)CC2)c1 | 30 | -60* | x | 21µM* | x | 21µM*
Cc1ccc(Cl)cc1N1CCN(C(=O)c2cnn(C(C)(C)C)c2C2CCN(C(=O)OC(C)(C)C)CC2)CC1 | x | x | 1% | 26µM* | x | u
Clc1ccc(OCc2nn3c(-c4ccco4)nnc3s2)cc1 | 14 | -17 | 4% | u | -10% | 18µM*
SMILES | Giardia killer | IL-1B inflam inh | TDP1 inh | DT40 TDP1 CPT | ELG1 DNA repair | DT40 TDP1 no CPT
CCOc1ccc(NCC(=O)c2ccc(C)cc2)cc1 | 10 | -81* | 3% | u | 3% | u
CCOC(=O)Cn1c(CN(Cc2ccccc2)Cc2ccccc2)nc2c1c(=O)n(C)c(=O)n2C | -3 | 29 | 3% | 21µM* | u | u
CCCN1CCC(NC(=S)Nc2cccc(Cl)c2Cl)CC1 | 13 | 12 | -3% | 18µM* | -2% | u
CCCCN1C[C@H](Cc2ccccc2)[C@@H](CC(=O)NCc2ccc(OC)cc2)C1=O | -4 | 13 | x | 18µM* | -12% | 22µM*!
Cc1ccc(CSCCNC(=O)CSc2ccccc2)cc1 | -7 | -24 | 3% | 7% | 12% | -24%
O=C(c1nc(-c2ccc(Cl)cc2)n2c1CCCCC2)N1CCN(c2ccc(F)cc2)CC1 | x | x | 11% | 23µM* | x | 10µM*
Cc1ccc(OCC(=O)Nc2cccc3ccc(C)nc23)c(C)c1 | x | x | -2% | u | x | u
CS(=O)(=O)c1ccc2nc(NC(=O)CCN3C(=O)c4ccccc4C3=O)sc2c1 | -1 | 23 | 2% | 12% | -7% | -5%
CCOC(=O)c1cnc(-n2nc(C)cc2C)nc1NC1CCCCC1 | 6 | -100* | 5% | 4.6µM* | -17% | 5.2µM*
CC(=O)c1cccc(NC(=O)Nc2nnc(N3CCCC3)s2)c1 | x | x | 3% | u | x | u
Cc1ccc(S(=O)(=O)Nc2ccc(C(=O)N3CCCC3)cc2)cc1 | -13 | i | 3% | -18% | 3% | -21%
CCCCN(C)c1ncnc2c1cnn2-c1cccc(Cl)c1 | x | x | x | 23µM* | x | 16µM*
O=S(=O)(NCC(c1ccco1)N1CCc2ccccc2C1)c1ccc(F)cc1 (centres undefined) | -18 | -13 | 0% | -25% | 5% | u
COc1ccc(-c2noc(CSc3nnc(Cc4ccccc4)n3-c3cccc(C)c3)n2)cc1OC | -8 | -64* | 1% | 16µM* | u | 21µM*
COCCNC(=O)C1CCN(c2nc3ccccc3nc2C(F)(F)F)CC1 | x | x | -3% | u | x | -20%
COCCCN1C(=O)c2oc3ccccc3c(=O)c2C12C(=O)N(C)c1ccccc12 (centres undefined) | x | x | 4% | 3% | x | -9%
Cc1cc(C)cc(N(CC(=O)Nc2ccc(-c3nc4ccc(C)cc4s3)cc2)S(C)(=O)=O)c1 | -2 | -20 | 6% | 23µM* | u | 15µM*
CCOc1ccc(C(C(=O)NC2CCCCC2)N(C(=O)c2csnn2)C2CC2)cc1 (centres undefined) | -4 | 0 | 14%[0.0935 µM] | -10% | 0% | u
CCN(CC)c1ccc(S(=O)(=O)N2CCOCC2)cc1NC(=O)C1CC1 | 12 | 0 | -1%[56.1 µM] | -3% | -1% | -13%
Cc1ccc(C)c(Cn2nc(-c3cc(C)ccc3C)ccc2=O)c1 | -13 | u | 7% | u | u | 21µM*
Cc1ccc(NC(=O)c2ccc(Br)o2)c([N+](=O)[O-])c1 | -12 | 11 | x | -10% | x | -16%
O=c1c2c(n3nnnc3n1-c1ccccc1)-c1ccccc1CC21CCCC1 | -14 | 21 | 0% | 2.3µM* | 14% | u

Screening results from PubChem.
